PubChem BioAssay (EPA / NIEHS)
Values joined by “and” are separate entries in the source; they are usually repeats but may differ in a detail not shown here. Equal values may be shown once. Active and inactive are the calls of the source. Rule for the calls: active = hit-call score of the fitted dose curve at least 0.9, where 1 is the maximum; inactive = score below 0.9.

experiment: BSK_SAg_PBMCCytotoxicity: PBMC Cytotoxicity Assessment in the BioMAP Diversity Plus: SAg Assay (AID 2283093); conditions: primary human HUVEC with PBMC;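 note: PBMC viability measured as Alamar Blue reduction fluorescence at 546/580 nm; fitted both ways against DMSO so a hit may be loss or gain of signal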;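 for AC50: PBMC superantigen activated with SEB plus TSST-1 one hour after compound addition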
Summary of the method: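 Alamar Blue reduction (6 h, ex/em 546/580 nm) read after 90 h culture of PBMC pre-dosed 1 h then stimulated with SEB plus TSST-1, 20 ng/mL each. Gain or loss of signal fitted relative to DMSO.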

Row | Structure (SMILES) | outcome | AC50
1 | CCOC(=O)C(C)Oc1ccc(Oc2nc3ccc(Cl)cc3o2)cc1 (centres undefined) | inactive | –
2 | Cc1nn(C)c(Oc2ccccc2)c1C=NOCc1ccc(C(=O)OC(C)(C)C)cc1 | inactive | –
3 | O=C(O)c1ccccc1 | inactive | –
4 | CCCCOC(=O)C(C)Oc1ccc(Oc2ccc(C(F)(F)F)cn2)cc1 (centres undefined) | inactive | –
5 | CC1(C)C(C=C(Cl)Cl)C1C(=O)OCc1cccc(Oc2ccccc2)c1 (centres undefined) | inactive | –
6 | COc1nc(C)nc(NC(=O)NS(=O)(=O)c2ccccc2OCCCl)n1 | inactive | –
7 | COC(=O)c1c(Cl)nn(C)c1S(=O)(=O)NC(=O)Nc1nc(OC)cc(OC)n1 | inactive | –
8 | CSC(=O)c1cccc2nnsc12 | inactive | –
9 | CCOC(=O)[C@H](C)Oc1ccc(Oc2nc3ccc(Cl)cc3o2)cc1 | inactive | –
10 | CCCOC(=O)c1ccc(C(=O)OCCC)nc1 | inactive | –
11 | CCC(O)=C1C(=O)CC(C(=O)O)CC1=O (centres undefined) | inactive | –
12 | C#C[C@]1(O)CC[C@H]2[C@@H]3CCC4=CC(=O)CC[C@@H]4[C@H]3CC[C@@]21CC | inactive | –
13 | CCCCOC(=O)[C@@H](C)Oc1ccc(Oc2ccc(C(F)(F)F)cn2)cc1 | inactive | –
14 | CCCN(CCC)c1c([N+](=O)[O-])cc(C(F)(F)F)c(N)c1[N+](=O)[O-] | – | 15 µM (active)
15 | CCNc1nc(N)nc(Cl)n1 | inactive | –
16 | CC(C)CCCCCCc1ccc(O)cc1 | – | 6.38 µM (active)
17 | COC(=O)c1ccccc1S(=O)(=O)NC(=O)Nc1nc(OC(F)F)cc(OC(F)F)n1 | inactive | –
18 | CCCCC(CC)COC(=O)c1ccccc1C(=O)O (centres undefined) | inactive | –
19 | N#CSCSc1nc2ccccc2s1 | – | 909 nM (active) and 2.23 µM (active)
